From PubChem BioAssay (NCI)
This is part of a sample that, as a whole, favours compounds with a hit. Of some 83,000 tested, about 20% had one in any assay.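 Values shown are percent growth following 48 h exposure of cells in 96-well plates to a single concentration of compound; below 10 was considered active.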 Unmarked numbers belong to inactive results. Activity calls are given as the source filed them.

Tests used:
Test in all cases: NCI-60 one-dose screen, 48 h (100 = growth as untreated, 0 = no growth, -100 = all killed)
Conditions in all cases: 10 µM unless noted
[1] = system: DU-145 prostate
[2] = system: MALME-3M melanoma
[3] = system: MDA-MB-231 breast
[4] = system: SF-268 CNS
[5] = system: SF-295 CNS
[6] = system: SF-539 CNS
[7] = system: M14 melanoma
[8] = system: HCT-15 colon
[9] = system: HT29 colon
[10] = system: SNB-19 CNS
[11] = system: U251 CNS
[12] = system: PC-3 prostate
[13] = system: SK-MEL-5 melanoma
[14] = system: UACC-62 melanoma
[15] = system: LOX IMVI melanoma
[16] = system: SK-MEL-28 melanoma
[17] = system: K-562 leukemia
[18] = system: RXF 393 renal
[19] = system: SNB-75 CNS

SMILES	growth [1]	growth [2]	growth [3]	growth [4]	growth [5]	growth [6]	growth [7]	growth [8]	growth [9]	growth [10]	growth [11]	growth [12]	growth [13]	growth [14]	growth [15]	growth [16]	growth [17]	growth [18]	growth [19]
Nc1nc(N)c2cc(CNc3ccc(C(=O)NC(CC(=O)O)C(=O)O)cc3)ccc2n1 (centres undefined)	26.7%	81.3%	95.8%	29.7%	28.5%	15.6%	16.7%	36.9%	19.8%	43.4%	38.1%	31.2%	21.8%	3.72% (active)	15.2%	54.3%			
CCc1nc2cc(F)c(/C=C/C(=O)NO)cc2c(=O)n1CCc1ccccc1	7.93% (active)		15.4%	16%	11%	4.01% (active)	15.7%	24.4%	13.2%	30.2%	7.95% (active)	22.6%	4.25% (active)	-21.7% (active)	-33.9% (active)	19.4%	7.24% (active)	-13.5% (active)	34.8%
CCc1nc2cc(/C=C/C(=O)NO)c(F)cc2c(=O)n1CCc1ccccc1	4.01% (active)		15.5%	8.51% (active)	13.5%	1.7% (active)	3.41% (active)	25.9%	13.2%	19.7%	1.61% (active)	16.9%	-10.1% (active)	-33.5% (active)	-57.8% (active)	20.3%	6.83% (active)	-21.3% (active)	29.3%
CC1(O)CCC(Nc2cc(-c3ccc(C(F)(F)F)cc3)c(C#N)c3nc4ccccc4n23)CC1 (centres undefined)	67.8%		50.4%	64.5%	51.9%	63.4%	91.2%	58.6%	60.7%	70.3%	67.9%	35.5%	5.75% (active)	77.1%	55%	89.3%	73.1%	53.2%	41.4%
CC(=Nc1ccccc1)C1=C(O)C(Cc2ccccc2)NC1=O (centres undefined)	-31.5% (active)	58.6%	-1.28% (active)	14.1%	-19.1% (active)	-33.8% (active)	-16.6% (active)	5.57% (active)	-0.116% (active)	16.4%	15.5%	5.74% (active)	-43.3% (active)	24.6%	18.5%	37.8%			19.1%
CCc1ccc(C2=C(O)C(=O)C(c3ccc(CC)cc3)=C(O)C2=O)cc1	13.8%	-15.1% (active)	-0.828% (active)	0.61% (active)	-27.2% (active)	-71.8% (active)	4.98% (active)	6.42% (active)	0.54% (active)	8.83% (active)	1.63% (active)	6.64% (active)	-58.7% (active)	-44.1% (active)	4.72% (active)	-19.2% (active)			-16.9% (active)
COC(=O)[C@@H](C)CNS(=O)(=O)N(c1cc(C(F)(F)F)cc(C(F)(F)F)c1)C1CCN(Cc2ccc(F)cc2)CC1	92.9%	43.8%	71%	84.4%	81.1%	73.5%	58.5%	27.9%	19.5%	67.7%	52.3%	45.4%	29.9%	69.1%	48.2%	82.9%			65.4%
N#Cc1c(C(F)(F)F)cc(Nc2ccc3nc(NCCN4CCCC4)oc3c2)n2c1nc1ccccc12	89%		32.7%	78.8%	74.7%	86.4%	84.4%	56.6%	5.45% (active)	85.2%	89%	52.1%	69.8%	78.1%	62.3%	72.8%	11.8%	55.4%	82.6%
CC(=Nc1ccccc1)C1=C(O)C(Cc2ccc(O)cc2)NC1=O (centres undefined)	-28.6% (active)	58.6%	11.3%	11.5%	-41.1% (active)	-33.7% (active)	0.122% (active)	12.1%	1.34% (active)	34%		15.7%	-44% (active)	28.6%	19.2%	40%			15.2%
O=CC(OC(=O)c1ccccc1)C(OC(=O)c1ccccc1)C(COC(c1ccccc1)(c1ccccc1)c1ccccc1)OC(=O)c1ccccc1 (centres undefined)	86%	67.9%	48.4%	38.5%	93.5%	76.5%	53.4%	48.8%	52.6%	78.8%	19%	3.19% (active)	70.3%	63.4%	13.8%	0.343% (active)			94%
C=C1[C@@H](O)C[C@H]2C(C)(C)C[C@H](Cl)C[C@]2(C)[C@H]1C[C@H](O)[C@H]1CC(=O)NC1=O	-29.1% (active)		-31% (active)	-20.8% (active)	-29.2% (active)	-35.4% (active)	-75.5% (active)	-13.7% (active)	-23.6% (active)	-20.7% (active)		-19% (active)	-70.1% (active)	-72.4% (active)	-71.9% (active)	-26.1% (active)	1.91% (active)	-63.2% (active)	-37.2% (active)
NC(=O)N1N=C(c2ccc(Cl)cc2)CC1c1cn(-c2ccccc2)nc1-c1ccc(Cl)cc1 (centres undefined)	77.7%		43.4%	55.4%	40.3%	37.8%	79.8%	72%	51.1%	44%	46%	52.8%	79%	61.7%	55.9%	78.4%	78.8%	-11.2% (active)	-10.5% (active)
CCOC(=O)Sc1ncnc2nc[nH]c12	38%	59.2%	45.7%	65.8%	36.8%	36.7%	13.7%	82.5%	59.6%	91.1%	91.7%	88%	74.1%	16%	7.98% (active)	100%			62%
O=C(Nc1ccc(C2=NCCCN2)cc1)c1ccc(C(=O)Nc2ccc(C3=NCCCN3)cc2)nc1	122%	117%	104%	106%	110%	104%	102%	108%	109%	96.8%	105%	106%	99.3%	99.5%	105%	120%			87%
COC(=O)c1[nH]cnc1/N=N/N(C)CCO	110%	119%	118%	93%	112%	95%	101%	109%	108%	103%		109%	102%	101%	101%	117%			79%
COc1cnc2c(c1)C(=O)c1c-2n(CCCN2CCC(N)CC2)c(=O)c2cc([N+](=O)[O-])ccc12	13.2%		57.9%	50%	24.2%	70.3%	52.9%	49%	36.5%	39.8%	39.4%	40.7%	72.4%	49.8%	21.2%	116%	49.2%	64.4%	60.9%
C=C1C(=O)O[C@H]2[C@H]1CC/C(C=Nc1c(N)cc(C(F)(F)F)cc1C(F)(F)F)=C\CC[C@@]1(C)O[C@@H]21	5.82% (active)		-49.5% (active)	1.5% (active)	49.7%	-84.5% (active)	-61.2% (active)	-31.1% (active)	-15.2% (active)	36.8%		-12.8% (active)	-43.6% (active)	-57.1% (active)	-87.5% (active)	-17.2% (active)	-4.88% (active)	-81.6% (active)	48.6%
N#Cc1c(-c2ccc(C(F)(F)F)cc2)cc(NCC2CCS(=O)(=O)CC2)n2c1nc1ccccc12	106%		56.2%	82.4%	88.2%	82%	99.2%	86.2%	75.7%	83.5%	83.2%	63.4%	77.7%	80.8%	77.5%	95.8%	90%	72.6%	
